# Out of some 69,000 compounds screened, about 8,600 (12%) showed an effect of 50% or more. The entries come from a sample that favours strong results as a whole.
# Tested on: Plasmodium berghei
# Test: Screen against P. berghei liver stage (PbLuc), transformed with Luciferase, at 10uM
# Format: functional, HepG2
# Conditions: tested at 10 uM
row,SMILES,INHIBITION [%]
1,CC(=O)Nc1nc(C(=O)Nc2ccc(N3CCCCC3)nc2)cs1,78.1
2,COc1cc(N2CCC3(CCCN3Cc3ccn(C)n3)CC2)ncn1,21.7
3,CO[C@@H]1CCN(C(=O)Cc2cccc(F)c2)[C@H]1Cc1cccnc1,19.6
4,CCc1ccc(S(=O)(=O)N2CCN(CCn3ccnc3)CC2)cc1,51.2
5,Cc1c(F)cccc1S(=O)(=O)Nc1noc(C(C)C)n1,10.2
6,Cc1ccc(C(=O)N2Cc3c(CN4CCCCC4)nn(C)c3C2)cc1C,65.4
7,Cc1csc(CN2C[C@@H]3CN(C)CCO[C@@H]3C2)n1,57.5
8,NC(=O)CCN1CCC(C(=O)c2cc(F)ccc2F)CC1,18.2
9,O=C(c1cc(F)cc(F)c1)N1CCC2(CC1)CC2,73.2
10,O=C(CCNc1ncccn1)N1CCN(c2nccs2)CC1,45.7
11,Cc1ccc(OCC(C)NC(=O)CN(C)c2ccc(C#N)cn2)cc1 (stereo unspecified),8.38
12,CC(C)CO[C@H]1CN(S(=O)(=O)c2cn(C)cn2)[C@@H]2CCCO[C@H]12,53.9
13,Cc1nc(N)cc(C2CN(C(=O)c3cscn3)CCO2)n1 (stereo unspecified),35
14,COc1cc(CN[C@@H]2COC[C@H]2Cc2cc(C)no2)cc(OC)c1,40
15,CN(C)Cc1cnc2n1CCN(C(=O)Cc1cccc(F)c1)CC2,37.9
16,CO[C@@H]1CCN(Cc2ccccn2)[C@@H]2CN(Cc3ccco3)C[C@@H]21,20.9
17,Cc1nc(C)n(C2CCCN(C(=O)c3ccccc3C)C2)n1 (stereo unspecified),31.1
18,Cc1nc(CN2C(=O)CC[C@@H]3[C@H]2CCN3C(=O)c2ccccn2)cs1,48.6
19,Cc1ccc(CN2Cc3nnn(C)c3C(COCC(=O)N(C)C)C2)s1 (stereo unspecified),42.1
20,Cc1cc(C(=O)N(C)S(C)(=O)=O)ccc1F,61
21,COc1c(CNCc2ccc(C(=O)N3CCCC3)cc2)c(C)nn1C,64.9
22,CCOC(=O)[C@@H]1[C@@H](c2ccccc2)CN2CCN(C(=O)C3CC3)C[C@H]12,12.4
23,O=S(=O)(NC[C@H]1OC[C@@H](NCc2cccs2)[C@@H]1O)c1ccccc1,51
24,CCCNC(=O)c1cc(C(C)C)nc(N2CCCC2)n1,32.5

row,SMILES,INHIBITION [%]
1,FC1(F)CCN(c2ccccc2)CC12CCN(c1ncccn1)C2 (stereo unspecified),-15.3
2,COc1c(CNCCNC(=O)c2ccc(C)cc2)c(C)nn1C,52.7
3,CC(CNC(=O)c1cc(Cl)ccc1I)N1CCCC1 (stereo unspecified),30.5
4,CCOCCN1CCN(c2ccc(C#N)cn2)CC1CC (stereo unspecified),2.91
5,O=c1cc(CN2CC[C@@]3(O)CCCC[C@H]3C2)c2cccc3c2n1CCC3,42.1
6,CCOc1ccc(C(=O)CCC(=O)N(C)Cc2snnc2C)cc1C,29.7
7,Cc1cccc(C(=O)N2C[C@@H]3CCN(c4cccnc4)C[C@@H]3C2)c1,23.3
8,Cc1ccc(C(C)NCc2cn(CCC(N)=O)c3ccccc23)cc1C (stereo unspecified),27.7
9,CCCC(O)CN1CC(C)(C)CN(C(=O)c2ccc(Cl)cc2)CC1=O (stereo unspecified),46.4
10,CN1CCN(Cc2cccc(NCc3ncc[nH]3)c2)CC1,-13.9
11,CC(Cn1cccn1)NC(=O)N1CCN(Cc2ccsc2)CC1 (stereo unspecified),4.71
12,CCC(C)c1csc(NC(=O)Cc2csc(-c3nnc[nH]3)n2)n1 (stereo unspecified),93.4
13,Cc1noc(C)c1CN1CCO[C@H]2CN(Cc3ccc(F)cc3)C[C@H]21,49.2
14,CN1CCc2[nH]nc(C(=O)N3CCCC4(CC3)CNC(=O)O4)c2C1 (stereo unspecified),46.1
15,Cn1cc(CN2CCC3(CC2)CC(c2ccncc2)C(=O)N3)cn1 (stereo unspecified),36.4
16,O=S1(=O)C[C@@H]2[C@H](C1)N(Cc1cc(F)cc(F)c1)CCN2CCO,33.7
17,CCN1CC2(CCN(CCOc3ccc(F)cc3)CC2)CC1=O,0.868
18,O=C(c1cncc(Br)c1)N1CCCc2c(F)cc(F)cc21,0.705
19,CC(c1cccnc1)N1CCN(CCCC#N)CC1 (stereo unspecified),41.4
20,CC1CCN(C(CNC(=O)CCn2cccn2)c2cccs2)CC1 (stereo unspecified),40.7
21,CC(=O)N1CCCCCC1C1CCN(Cc2nnc(C(C)(C)C)o2)CC1 (stereo unspecified),66.5
22,COc1ccc(CN2CC(O)CN(C(=O)c3ccccc3)CC2=O)cc1 (stereo unspecified),23
23,CCN(CC)C1CCN(C(=O)c2cc3cc(C)cc(C)c3nc2C)CC1,1.05
24,Cc1noc([C@H]2C[C@H]3CN(C(=O)Cc4ccsc4)CC[C@H]3O2)n1,-14.1

row,SMILES,INHIBITION [%]
1,CC(C)C(=O)N1CCCC(Cc2cccnc2)C1 (stereo unspecified),16.2
2,CC1CCN(S(=O)(=O)N2CCc3sccc3C2)CC1,19.7
3,Cn1cc(CC(=O)N2CCCC(n3cncn3)C2)cn1 (stereo unspecified),17.4
4,CN(Cc1ncc(-c2ccccc2)o1)C1CCCN(c2cccnn2)C1 (stereo unspecified),43.2
5,CCCn1c(C)c(CC(=O)NCC(N)=O)c2c1CC(C)(C)CC2=O,-13.3
6,O=C(c1ncccc1O)N1CCN(Cc2ccco2)C(CCO)C1 (stereo unspecified),17
7,O=C(NCCc1noc(-c2ccccn2)n1)NCC1CCCC1,-18.3
8,O=C(C1CC1)N1CCC(Oc2ccccc2Cl)CC1,88.1
9,COCCCN1C(=O)CC[C@H]2CN(Cc3ccc4nonc4c3)CC[C@H]21,53.4
10,Cc1cc(SC(C)(C)C)ccc1NCC(=O)NC(N)=O,32
11,COC(=O)CC(NC(=O)c1cc(OC)c2c(c1)OCCO2)c1cccs1 (stereo unspecified),29.4
12,Cc1ccccc1-c1noc(CN2CCn3c(nnc3C3CC3)C2)n1,55.9
13,CN(C)c1nccc(C2CCN(C(=O)CO)CC2)n1,-37
14,O=S(=O)(C1CC1)N1CCO[C@H]2[C@@H](Oc3ncccc3F)CC[C@@H]21,-30
15,CS(=O)(=O)N1CCc2c(nnn2CC2CC2)C1COCC1CC1 (stereo unspecified),58.5
16,Cc1csc(C2CCCCN2C(=O)c2cc(C)n(C)n2)n1 (stereo unspecified),17.5
17,CC(C)CN1C[C@@H]2C[C@H](C(=O)Nc3cccnc3)[C@H](C1)O2,2.27
18,CN(CCNC(=O)c1cccnc1)S(C)(=O)=O,30.9
19,Cc1nc(-c2cccnc2)ncc1C(=O)N1CCCC(N(C)C)CC1 (stereo unspecified),21.6
20,Cc1nnc(CN(Cc2ccc3c(c2)OCO3)C2CCCCC2)o1,-9.76
21,Fc1ccc(C2CN(c3ncnc4nc[nH]c34)CCO2)cc1 (stereo unspecified),-28.6
22,Cc1ccnc(NCCCN2CCc3ccccc32)n1,3.58
23,COCCOc1nc(-c2ccccc2Cl)no1,14.9

# — ChEMBL document CHEMBL4513216, “Probing the Open Global Health Chemical Diversity Library for Multistage-Active Starting Points for Next-Generation Antimalarials” (ACS Infect Dis, 2020)
